High-throughput results as filed in PubChem BioAssay.
VDR inh = Inhibitors of the vitamin D receptor (VDR): qHTS; Vitamin D3 receptor (Homo sapiens), P11473; VDR-SRC2-3 peptide fluorescence polarization, 2 h; Potency, µM, for inactives: max response, negative = inhibition, usual class: inhibitors; 400,000 tested, 0.93% active; AID 504847, 2011; also: potency is read from the fitted curve at half-maximal effect
Target sequence (P11473 whole entry, looked up): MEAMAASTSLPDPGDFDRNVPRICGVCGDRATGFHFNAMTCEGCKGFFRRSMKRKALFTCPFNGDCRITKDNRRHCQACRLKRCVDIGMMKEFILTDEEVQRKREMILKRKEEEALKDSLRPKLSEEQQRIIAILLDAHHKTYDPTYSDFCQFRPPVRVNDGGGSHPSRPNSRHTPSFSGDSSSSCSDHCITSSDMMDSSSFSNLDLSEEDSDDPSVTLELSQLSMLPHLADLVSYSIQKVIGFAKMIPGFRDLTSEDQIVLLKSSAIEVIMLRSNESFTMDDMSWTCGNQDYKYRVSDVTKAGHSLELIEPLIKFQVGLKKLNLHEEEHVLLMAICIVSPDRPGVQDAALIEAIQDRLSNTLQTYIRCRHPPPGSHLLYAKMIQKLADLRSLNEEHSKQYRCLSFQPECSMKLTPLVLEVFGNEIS
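Compounds are added to VDR with labelled SRC2-3 coactivator peptide and held 2 h at room temperature. Inhibition of the VDR–peptide interaction is then read as a change in fluorescence polarization.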
Mm-Cpn inhibitor = Inhibitors of TCP-1 ring complex (TRiC) of Methanococcus maripaludis (MmCpn): qHTS; Chaperonin Mm-Cpn (Methanococcus maripaludis); purified Mm-Cpn ATPase, ADP Transcreener TR-FRET; Potency, µM (top dose mostly 76.9 µM), inactives show at the top dose activity, negative = inhibition, hits mostly inhibitors; 330,000 tested, 0.031% active; also: potency is read from the fitted curve at half-maximal effect; nearly all actives have a fitted effect of over 80% in size
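25 nM Mm-CPN + cpd, 10 min 37°C; + 10 uM ATP, 30 min 37°C; buffer 30 mM Tris pH 7.4, 100 mM KCl, 5 mM MgCl2, 1 mM DTT; Transcreener ADP HTRF detection 30 min RT.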
G9a inh = qHTS Assay for Inhibitors of Histone Lysine Methyltransferase G9a | AID 504332, 2011 | G9a H3K9 monomethylation, AlphaScreen, 2 h | 350,000 tested, 8.8% active | Potency, µM (top dose mostly 102 µM), without a hit: at the highest dose activity, negative = inhibition, hits mostly inhibitors; also: potency is read from the fitted curve at half-maximal effect; nearly all actives have a fitted effect of over 75% in size
Target sequence (Q96KQ7 913-1193 limits assumed): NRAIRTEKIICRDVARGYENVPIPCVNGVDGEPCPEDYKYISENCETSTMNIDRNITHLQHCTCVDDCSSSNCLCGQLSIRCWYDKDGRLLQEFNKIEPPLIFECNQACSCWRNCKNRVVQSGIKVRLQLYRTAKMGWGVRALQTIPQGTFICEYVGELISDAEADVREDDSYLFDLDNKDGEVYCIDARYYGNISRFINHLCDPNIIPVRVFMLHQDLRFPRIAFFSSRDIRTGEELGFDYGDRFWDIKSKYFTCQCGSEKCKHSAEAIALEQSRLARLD
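Using a bead-based AlphaScreen, monomethylated H3K9 product from 2 h room-temperature reactions (G9a 20 nM, peptide 500 nM, SAM 20 uM) was detected with 0.5 ug/mL rabbit anti-H3K9me1 antibody.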
PLK1 PBD block = qHTS for Inhibitors of PLK1-PDB (polo-like kinase 1 - polo-box domain): Primary Screen; Serine/threonine-protein kinase PLK1 (Homo sapiens), P53350; Plk1 PBD binding of FITC phosphopeptide, fluorescence polarization; Potency, µM, for inactives: max response, negative = inhibition, actives largely listed as inhibitors; 360,000 tested, 2.8% active; AID 720504, 2013; also: potency is read from the fitted curve at half-maximal effect; series mostly up to about 57 µM; nearly all actives have a fitted effect of over 65% in size
Sfp PPTase inh = qHTS Assay for Inhibitors of Bacillus subtilis Sfp phosphopantetheinyl transferase (PPTase) | 4'-phosphopantetheinyl transferase ffp (Bacillus subtilis), Q9F4F7 | Biochemical Sfp PPTase activity, qHTS | Potency, µM, for inactives: largest response in the series, negative = inhibition, most hits filed as inhibitors | 310,000 tested, 3.5% active | AID 1490, 2009;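 also: the enzyme is Sfp with the accession as filed and its product quenches rhodamine fluorescence; potency is read from the fitted curve at half-maximal effect; 0% = enzyme reaction without inhibitor and -100% = no enzyme wells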
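Fluorescence-quenching assay: 15 nM Sfp-PPTase preincubated 15 min at room temperature with compound, then 5 uM rhodamine-CoA and 12.5 uM BHQ-2-labelled YbbR peptide added. Fluorescence (ex 525/em 598 nm) read at start and after 30 min; difference gives rate.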
CCT modulator = High-Throughput Screening for Modulators of Cytosolic Chaperonin Activity; AID 651819, 2012; activity change, % (test concentration not listed), hits read low; 360,000 tested, 0.3% active; purified chaperonin ATPase assay, HTRF ADP detection, 30 min; in the data active = activity change below about -30%
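First, chaperonin was dispensed at 40 nM or 20 nM final depending on batch activity. Next, compounds were pinned at 76 uM and ATP added at 10 uM. After 30 min at 37 °C, ADP detection reagents ran 30 min at ambient temperature.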
Active calls of the source: *; u = inconclusive; x = not tested or not shown; [ ] = remark or other dose. Shown are actives, neighbours in structure and some others; about 10% of the full set was active somewhere. Unless noted, calls follow the shape of the dose curve; as a rule, active = well fitted curve in the direction sought with a large enough effect; inconclusive = small, poorly fitted or top-dose-only effect, or another doubt; inactive = no such curve, though single readings can be large; an effect the other way counts as inactive or inconclusive. Unless noted, % is scaled to controls: 0 for no effect and ±100 for the full control effect.

SMILES	VDR inh	Mm-Cpn inhibitor	G9a inh	PLK1 PBD block	Sfp PPTase inh	CCT modulator
CC(NC(=O)Nc1ccc(Cl)c(Cl)c1)C(c1ccccc1)N1CCOCC1 (stereo not drawn)	14%	0%	0%	2%	2%	-1
C=CCOc1ccccc1/C=c1\sc2nc(=O)c(C)nn2c1=O	71µM*	-2%	u	u	u	2
CCCn1c(-c2ccc(F)cc2)nc2c(N3CCCN(Cc4ccccc4)CC3)nc(C)nc21	x	x	x	x	22µM*	x
COc1ccc2nc(NC(=O)CSc3nc(C)cc(=O)[nH]3)sc2c1	4%	0%	2.8µM*	-29%	-7%	0
CC(=O)Nc1ccc(-c2csc(NCc3ccccc3)n2)cc1	-18%	-8%	35µM*	-16%	-13%	0
Cc1ccc(NC(=O)N2CCN(c3nnc(C)c4c(C)n(-c5ccc(Cl)cc5)nc34)CC2)c(C)c1	0%	x	16%[59 µM]	x	x	x
O=C(O)c1ccc(NC(=O)[C@H](Cc2ccc(O)cc2)NC(=O)c2ccccc2)cc1	5%	x	15%[59 µM]	x	15%	x
C=C(CCC(=O)c1ccccc1)C(=O)c1ccccc1	45µM*	-4%	50%[59 µM]	-12%	-19%	-3
COc1cc(C(=S)N2CCOCC2)ccc1OC(=O)c1cc([N+](=O)[O-])cc([N+](=O)[O-])c1	-20%	1%	7.9µM*	0%	-2%	-5
O=C1OCCC1Sc1nnc(-c2ccc(O)cc2)o1 (stereo not drawn)	11%	-2%	37%[0.501 µM]	27µM*	6%	0
CCOc1ccc(C(=O)N(Cc2ccc(C(C)C)cc2)Cc2ccco2)cc1	-3%	x	6%[59 µM]	x	x	x
COc1cc2[nH]c(=O)n(CCCC(=O)N3CC=C(c4ccccc4)CC3)c(=O)c2cc1OC	-21%	1%	u	-14%	21%	-2
CN1CCN(c2ncc3nc(-c4cccs4)c(=O)n(Cc4cccs4)c3n2)CC1	u	x	24%[0.501 µM]	x	u	x
COc1ccc(N2CCN(CCCNC(=O)Cn3c(-c4cccs4)cc4ccccc43)CC2)cc1	9%	x	10µM*	x	x	x
Cc1ccc2cccc(SCC(=O)Nc3ccc(F)cc3)c2n1	8%	-6%	-8%	-2%	21%	-74*
COC(=O)c1ccccc1-n1cc2c(c1-c1cccc(C)c1)c(=O)n(C)c(=O)n2C	8%	x	7.9µM*	x	x	x
O=C(NCCc1ccccc1)c1ccc2c(=O)[nH]c3c(C(=O)NCC4CCCO4)sc(=S)n3c2c1 (stereo not drawn)	79µM*	-1%	-11%[0.501 µM]	30µM*	-27%	0
Cc1cccc(N2CCN(S(=O)(=O)c3nnc(NC(=O)c4ccc(Cl)cc4)s3)CC2)c1	0%	x	u	x	x	x
CCC(Sc1nnc(C)n2c1cc1occc12)C(=O)Nc1ccccc1F (stereo not drawn)	5%	x	-47%[59 µM]	x	x	x
COc1cccc(C(=O)n2nc(-c3cccnc3)nc2NCc2ccc(F)cc2)c1	-2%	x	-2%[59 µM]	x	x	x
Cc1cccc(O)c1C	0%	1%	x	-15%	x	-3
CC(Sc1nc(N)c2c3c(sc2n1)CSC(C)(C)C3)C(=O)Nc1ccccc1 (stereo not drawn)	40µM*	-6%	-20%	8.4µM*	-1%	-1
O=C(Nc1cccc(O)c1)c1ccccc1	12%	1%	-28%	-5%	13%	-2
Cn1nnnc1SCCCNCc1cc(Cl)ccc1OCc1ccccc1F	5%	x	-2%[59 µM]	x	x	x
O=C(NC1CCC(O)CC1)c1ccc(-c2ccc(Cl)cc2)o1 (stereo not drawn)	11%	-1%	u	-4%	x	3
SMILES	VDR inh	Mm-Cpn inhibitor	G9a inh	PLK1 PBD block	Sfp PPTase inh	CCT modulator
Cc1ccc2cc(CN(C(=O)c3ccco3)c3ccccc3C)c(=O)[nH]c2c1	-15%	-2%	u	-23%	50µM*	-1
Cc1ccc(-c2csc(N/N=C/c3ccco3)n2)cc1	2%	-3%	u	-6%	89µM*	1
O=C(c1ccc([N+](=O)[O-])s1)N1CCCc2ccccc21	-18%	-1%	40µM*	-11%	-8%	-1
COCc1ccc(C(=O)N2CCCC(Nc3ccc(C(C)C)cc3)C2)o1 (stereo not drawn)	0%	0%	45µM*	3%	7%	-2
CC(=O)c1cccc(Nc2ncnc3c2cnn3C)c1	8%	x	0%[59 µM]	x	x	x
CCOC(=O)N1CCN(C(=O)CSCC(=O)N=c2sc3cc(OC)ccc3n2C)CC1	u	x	x	27µM*	x	-1
CC(=O)Nc1cccc(NC(=O)CSc2cn(CC(=O)N3CCCCCC3)c3ccccc23)c1	-7%	x	-34%[59 µM]	x	x	x
Cc1cc(C(=O)OCC(=O)Nc2ccccc2C)c(C)o1	2%	0%	6%[59 µM]	4%	x	1
C/C(=N\NS(=O)(=O)c1ccc(C)c([N+](=O)[O-])c1)c1cccs1	-14%	0%	32µM*	u	-12%	0
CC(C)OCCCn1c(SCc2ccccc2C#N)nc2c(sc3ccccc32)c1=O	-2%	x	-1%[59 µM]	x	x	x
COCCCn1c(C(=O)N2CCOCC2)cc2c(=O)n3ccccc3nc21	17%	-7%	49%	-6%	19%	0
COc1ccc(-n2c(=S)[nH]c3sc(-c4ccccc4)cc3c2=O)c(OC)c1	-7%	-6%	-3%	-29%	12%	-4
Cc1csc(Nc2ccccc2)n1	12%	1%	u	30µM*	-5%	-1
O=C(COC(=O)c1cccc2c1C(=O)c1ccccc1C2=O)NC1CCCCC1	-8%	0%	18µM*	-8%	-15%	-2
COc1ccccc1N1CCN(C(=O)c2ccc3c(c2)NC(=O)C(CSCc2ccccc2C)N3)CC1 (stereo not drawn)	x	-1%	u	x	50µM*	x
C#CCOC(=O)CN1C(=O)c2cccc3cccc(c23)C1=O	-7%	0%	-2%	-8%	26%	-1
COc1ccc(N=Nc2nc(-c3ccccc3)c(-c3ccccc3)[nH]2)cc1	-6%	-1%	16µM*	4%	15%	-1
COc1ccc(-n2c3c(cc(-c4nc(-c5ccc(Cl)cc5)cs4)c2=O)C(=O)CC(C)(C)C3)cc1Cl	-27%	x	8.9µM*	x	x	x
